Assay outcomes from PubChem.
Hits are enriched below; roughly 4.5% of the tested compounds scored in any of these assays.
TIM10 inh: growth inhibitors of TIM10 yeast strain; S. cerevisiae TIM10 strain growth, BacTiter-Glo luminescence, 24 h; inhibition, % at 10 µM; 330,000 compounds, 1.4% hits; AID 463195;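 active means inhibition of 40% or more at the single tested concentration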;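 further: wild-type TIM10 isogenic control strain grown at permissive 25 °C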
tim23-1 inh: tim23-1 yeast growth inhibition | S. cerevisiae tim23-1 growth, BacTiter-Glo luminescence, 24 h | inhibition, % at 20 µM | 330,000 compounds, 1.3% hits | AID 463212;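 active means growth inhibition of the mutant yeast at or above 50%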;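 further: temperature-sensitive mutant grown at 25 °C; plate controls were DMSO-treated mutant yeast for no effect and medium wells lacking yeast for full effect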
SKKanGAS inh: SKKanGAS growth inhibition | S. pyogenes SKKanGAS, kanamycin growth, BacTiter-Glo, 6 h | inhibition, % at 7.5 µM | 300,000 compounds, 1.3% hits | AID 1662;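 active means mean replicate score, as percent of positive control median, at least 50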;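 further: strain carries kanamycin resistance gene driven by streptokinase promoter and grows in 40 µg/ml kanamycin; loss of luminescence reflects streptokinase promoter inhibition or plain growth inhibition; 0% = median of DMSO wells and 100% = positive control at its reference dose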
PfHsp90 set2: inhibits growth of yeast expressing Plasmodium falciparum Hsp90; AID 504621; S. cerevisiae expressing PfHsp90, BacTiter-Glo ATP, 48 h; yeast lacking PDR1 and PDR3 efflux regulators; 310,000 compounds, 0.32% hits; inhibition, % at 9.4 µM;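 active means every replicate shows inhibition above about 80%, whatever the replicate mean, limit read from the data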;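 further: 0% = DMSO neutral controls and 100% = 20 µM radicicol positive controls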
NALP3 yeast inh: blocks the NALP3 inflammasome reconstituted in yeast | Yeast reconstituted NLRP3/ASC/caspase-1, beta-gal luminescence, 24 h | inhibition, % at 10 µM | 330,000 compounds, 0.39% hits | AID 2825;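 active means inhibition of 50% or more; inactive means inhibition below 50%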;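 further: plate controls were induced DMSO wells for no effect and uninduced yeast grown without galactose for full effect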
tim10-1 inh: tim10-1 yeast growth inhibition | inhibition, % at 20 µM | AID 463190 | S. cerevisiae tim10-1 ts strain growth, BacTiter-Glo, 24 h | 330,000 compounds, 2.2% hits;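 active means inhibition of at least 40%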;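 further: mutant grown at 25 °C; 0% = DMSO wells with yeast and 100% = wells holding no yeast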
tim10-1 confirm: confirmation of tim10-1 mutant yeast growth inhibitors; shares compounds with tim10-1 inh; S. cerevisiae tim10-1 ts strain growth, BacTiter-Glo, 24 h; inhibition, % at 20 µM; 7,400 compounds, 56% hits;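 active means inhibition of yeast growth at or above a set limit in either of two repeat tests at 20 µM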;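 further: tim10-1 mutant grown at permissive 25 °C to find synthetic lethal compounds; 0% = DMSO yeast wells and 100% = medium wells without yeast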
The depositor's hits bear a star; x = no result shown.

SMILES	TIM10 inh	tim23-1 inh	SKKanGAS inh	PfHsp90 set2	NALP3 yeast inh	tim10-1 inh	tim10-1 confirm
Cc1ccc(S(=O)(=O)CCc2nnc(NC(=O)c3ccccn3)s2)cc1	7.9	19.4	-0.3	-6.0	5.1	44.3*	28.9
Cc1cc(Cl)ccc1OCC(=O)NNC(=O)c1ccc(=O)[nH]c1	-11.3	8.4	x	-7.5	1.8	-5.2	x
Cc1ccc(C(=O)Nc2ccc(C(=O)N3CCCCC3C)cc2)cc1 (centres undefined)	13.0	22.0	-3.7	16.8	-1.8	46.5*	26.4
CSc1nsc(/C=C/Nc2ccc(O)cc2C)c1C#N	17.6	27.3	31.8	-5.2	5.5	46.5*	20.8
O=C(NCCN1C(=O)S/C(=C\c2ccc(OC(F)F)cc2)C1=O)C1=COCCO1	28.5	43.1	-5.6	x	11.3	44.1*	29.1
CC(C)(C)C(=O)Nc1ccccc1C(=O)Nc1cc(Cl)ccc1Cl	38.8	41.0	1.8	-36.9	-43.3	43.3*	36.1*
Cc1cc(C)c(C)c(S(=O)(=O)N[C@@H](C)C(=O)OCC(=O)NC2CCCC(C)C2C)c1C (some centres undefined)	10.7	15.2	x	8.4	15.6	8.4	x
OC1CCN(c2ncnc3c2nnn3Cc2c(F)cccc2Cl)CC1	14.6	17.4	14.6	-1.1	-8.3	42.7*	25.6
Cc1ccc(C)c(SCC(=O)N(C)CC(=O)Nc2ccc(N3CCOCC3)cc2)c1	4.3	2.6	6.2	22.3	8.9	11.1	x
COc1cc(CN2CCC(n3nccc3NC(=O)C3CCOC3)CC2)ccc1F (centres undefined)	0.6	10.7	-4.7	5.2	7.8	4.8	x
Cc1cc(-c2ccc(C)c(S(=O)(=O)N3CCN(c4ccc([N+](=O)[O-])cc4)CC3)c2)on1	3.2	14.9	42.3	17.4	-3.1	21.8	x
COc1ccc(/C=C(\C#N)C(=O)NC2CCS(=O)(=O)C2)cc1OC (centres undefined)	-9.1	14.4	-1.0	-3.3	-20.5	2.0	x
O=C1N/C(=C/c2ccc(N3CCOCC3)o2)C(=O)N1c1cccc(Cl)c1	3.6	18.2	8.4	-20.5	36.5	43.1*	35.6*
CCOC(=O)c1cccnc1SCC(=O)N(CC)c1cccc(C)c1	34.3	36.9	-7.0	x	13.3	40.3*	34.5*
c1cncc(-c2noc(-c3cccc4ccccc34)n2)c1	23.2	16.4	7.6	x	-10.8	30.8	x
Cc1cccc(N2C(=O)CN(Cc3cccs3)C2=S)c1	33.4	44.6	7.8	18.8	13.8	42.5*	25.1
CN(C)C(=O)C(Sc1ccc(S(=O)(=O)N2CCCC2)cn1)c1ccccc1 (centres undefined)	11.5	16.3	x	3.7	1.7	23.7	x
CN1CC(=O)N2Cc3[nH]c4ccccc4c3C[C@H]2C1=O	7.0	0.4	-4.8	-0.5	-2.8	-10.5	x
CC(=O)Nc1ccc(Sc2ncnc3scc(-c4ccccc4)c23)cc1	35.3	28.6	4.6	0.8	31.7	27.8	x
COc1ccc(S(=O)(=O)N2CCOCC2)cc1NC(=O)CN1C(=O)NC2(CCCC2)C1=O	-2.0	-1.2	x	-8.2	18.4	21.3	x
O=C(NCc1ccccc1)c1ccc(-c2ccccc2F)o1	23.8	47.0	4.2	-38.2	26.5	41.7*	36.1*
CCOC(=O)c1ccc(N=c2scc(C)n2CC)cc1	9.9	32.7	-11.0	-4.5	21.4	42.9*	22.2
Cc1ccc(C(=O)COC(=O)[C@@H](NC(=O)c2ccco2)C(C)C)s1	0.4	18.7	x	-8.9	-10.4	9.5	x
CC(=O)Nc1ccc(S(=O)(=O)N2CCC(C(N)=O)(N3CCCCC3)CC2)cc1	-10.3	1.9	-5.9	21.7	20.7	8.0	x
CCN(CC)C1CC(=O)N(c2cccc(Cl)c2)C1=O (centres undefined)	20.2	45.6	-2.4	126.3*	25.4	45.0*	56.3*
SMILES	TIM10 inh	tim23-1 inh	SKKanGAS inh	PfHsp90 set2	NALP3 yeast inh	tim10-1 inh	tim10-1 confirm
Cc1ccccc1-c1nc(S(=O)(=O)c2ccccc2)c(N2CCCC2)o1	28.4	26.2	x	8.7	-27.3	19.4	x
Cc1csc(N/N=C/c2ccc(O)c([N+](=O)[O-])c2)n1	30.0	40.2	7.4	x	-5.6	50.5*	33.0*
CCN1C(=O)[C@H]2[C@@H](c3ccc(-c4ccc(F)cc4)c(OC)c3)N[C@@](CC(C)C)(C(=O)OC)[C@H]2C1=O	19.8	19.2	16.3	x	1.6	16.9	x
O=C(N/N=C/c1ccccn1)c1ccc(NC(=O)c2ccccc2Cl)cc1	-5.9	-29.3	-0.1	0.3	5.7	-83.6	x
Cc1ccc(S(=O)(=O)N2CCCC2CNC(=O)c2ccc3c(c2)OCO3)cc1 (centres undefined)	-15.1	14.5	1.7	x	21.5	2.7	x
CCOC(=O)C1(CCCc2ccccc2)CCN(Cc2nccn2CC)CC1	26.1	17.9	-6.5	2.6	26.9	41.4*	29.5
CC(C)NC(=O)CCn1c(=S)oc2ccccc21	-11.0	14.3	2.5	-6.5	0.9	8.9	x
COC(=O)c1cccc2c1-c1ccccc1/C2=N\NC(N)=O	23.0	11.6	-8.1	-14.5	12.6	40.4*	12.1
c1ccc(-c2ccccc2-c2nc(-c3cccnc3)no2)cc1	1.1	-3.0	32.2	-4.9	10.5	44.8*	12.7
O=C(C1CC(=O)N(c2ccccc2F)C1)N1CCOCC1 (centres undefined)	-0.8	-14.0	x	42.8	5.7	-15.8	x
COC(=O)c1cn(-c2ccccc2)nc1-c1ccc(OC)c(OC)c1	15.1	37.6	-5.5	-11.4	21.4	41.6*	8.7
Oc1ccc(N=Nc2n[nH]c(-c3ccccc3)n2)cc1	-3.1	-10.7	2.6	32.8	20.7	-12.2	x
O=C(c1ccoc1)N1CCC2(CC1)Oc1ccc(Cl)cc1C(=O)C21CC(c2ccc(Cl)cc2)=NO1 (centres undefined)	27.4	30.0	14.4	17.7	15.7	53.5*	41.1*
CCC(C)(C)n1nnnc1C(c1ccc(C)cc1)N1CCC(C)CC1 (centres undefined)	38.2	45.3	10.0	-11.8	-13.2	40.9*	35.6*
COc1ccc(/C=N/n2c(=S)n(C)c3ccccc32)cc1OC	37.0	41.4	-5.2	-6.1	-7.0	42.6*	30.4*
COc1cc(C(Nc2ccccn2)c2ccc3ccc(C)nc3c2O)cc(OC)c1O (centres undefined)	10.6	19.7	9.5	3.3	5.4	37.7	x
COc1ccccc1NC(=S)NCCc1ccc(Cl)cc1	38.6	3.1	-3.5	-8.0	-19.4	39.9	x
CCOc1ccccc1C(=O)Nc1ccc2nc3n(c(=O)c2c1)CCCCC3	9.8	38.8	2.5	-4.3	24.7	54.8*	4.5
O=[N+]([O-])c1ccc(O)c(CN2CCCCCC2)c1	0.5	9.6	2.4	-14.1	13.3	-5.8	x
Cc1cc(Cl)ccc1Oc1ccccc1C(=O)CC#N	13.5	46.4	1.2	8.4	1.8	51.8*	38.5*
